Data taken from PubChem BioAssay AID431 (Sanford-Burnham Center for Chemical Genomics, 2006).
Hit rate of the full screen: of about 63,000 compounds, about 1,100 (1.7%) were called active.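 Rule for the calls: active = compounds whose percent cytotoxicity in the single-dose primary screen, scaled between solvent and toxic-drug controls, exceeds 50; inactive = the rest.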 Only a selection was taken, and actives are over-represented in it overall. Results with a measured potency or affinity are listed apart.

Experiment: cytotoxicity in KRAS-transformed pancreatic duct cells, primary screen, cell-based, fluorescence, HTS (AID 431);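 note: 0% = DMSO solvent wells and 100% = doxorubicin-treated wells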
Settings: HPDE-C7K KRASV12 cells, Alamar Blue viability, 48 h; at 10 µM; hits give high values

SMILES | cytotoxicity
COc1ccc(N(C(=O)c2ccc(S(=O)(=O)N3CCOCC3)cc2)C2C=CS(=O)(=O)C2)cc1 (stereo not given) | -10.3% (inactive)
Cc1nn(-c2ccccc2)c(C)c1C(=O)OCC(=O)Nc1ccc2c(c1)OCO2 | -6.3% (inactive)
COc1cc(-c2c(C#N)c(N)nc3c2c(C)nn3-c2ccc(C)c(C)c2)cc(OC)c1OC | 57.8% (active)
COc1cccc(Nc2nc(-c3sc(N)nc3C)cs2)c1 | 60.7% (active)
O=C(CCn1c(=O)[nH]c2ccccc2c1=O)N1CCN(c2cccc(C(F)(F)F)c2)CC1 | -4.3% (inactive)
CCCOc1c(OC)cccc1C1CC(=O)Nc2cc3c(cc21)OCO3 (stereo not given) | 9.6% (inactive)
c1cnc(NCCNc2ncccn2)nc1 | -5.3% (inactive)
COc1ccc(C(=O)O)cc1F | 2.5% (inactive)
O=C(CSCc1ccco1)c1cccs1 | -15.8% (inactive)
CCNc1nc(Oc2ccc(=O)n(-c3ccccc3)n2)nc(N2CCOCC2)n1 | 4.3% (inactive)
COc1cccc(N2C(=O)CC(N3CCC(C(N)=O)(N4CCCCC4)CC3)C2=O)c1 (stereo not given) | -2.6% (inactive)
CCCCOc1cccc(C(=O)N(Cc2ccco2)C2CCS(=O)(=O)C2)c1 (stereo not given) | -19.4% (inactive)
O=C(COc1ccccc1)N(Cc1ccco1)c1ccc(O)cc1 | -5.3% (inactive)
O=C1CC(N2CCN(c3ccc(S(=O)(=O)N4CCCC4)cc3)CC2)C(=O)N1c1ccc(F)cc1 (stereo not given) | -0.7% (inactive)
CCOC(=O)c1[nH]c(C)c(C(=O)Nc2ccc(Cl)cc2)c1C | 10.1% (inactive)
CCc1nc2ccccc2c(C(=O)OCC(=O)Nc2ccc(S(=O)(=O)N3CCOCC3)cc2)c1C | 43.3% (inactive)
CCCCc1ccc(-c2ccc(C)cc2O)nc1 | -28% (inactive)
CC(C)CCNc1ncnc2c1nnn2Cc1ccccc1Cl | -8.2% (inactive)

SMILES | cytotoxicity
Cc1cccc(-n2c(Cc3cc(=O)[nH]c(=O)[nH]3)nnc2SCC(=O)NCc2ccco2)c1 | -4.5% (inactive)
Cc1ccc(-c2nc(NCCN3CCOCC3)c3ccccc3n2)cc1 | 40.5% (inactive)
Cc1ccc(CCN2CC(C(=O)NCCCN3CCOCC3)CC2=O)cc1 (stereo not given) | 2% (inactive)
Cc1cccc(N2CCN(c3cc(C)nc4nnnn34)CC2C)c1 (stereo not given) | -38.8% (inactive)
Cc1nc(C)c(C(=O)NCc2ccc(Cl)cc2)o1 | -5.4% (inactive)
NC(=O)c1cc2ccc(O)cc2oc1=NCc1ccccc1 | 4.1% (inactive)
COc1cccc(OC)c1OCCCSc1nc(C)cc(=O)[nH]1 | 6.8% (inactive)
CC1(C)Cc2ccccc2-c2nnc(SCC(=O)Nc3ccc4c(c3)OCO4)n21 | 4.9% (inactive)
CCC(C)N(C(=O)COC(=O)Cc1n[nH]c(=O)c2ccccc12)C1CCS(=O)(=O)C1 (stereo not given) | -29.5% (inactive)
COc1ccc(OCCC(=O)Nc2cc(C)on2)cc1 | 1.4% (inactive)
Cc1c(NC(=O)c2ccccc2N)cccc1C(=O)O | 6.3% (inactive)
Cc1cccc(-n2c(CNC(=O)c3ccc(S(=O)(=O)N4CCCC4)cc3)n[nH]c2=S)c1 | -12% (inactive)
COc1ccccc1-c1cc(C(F)(F)F)nc(S(=O)(=O)CCCC(=O)NC(C)C)n1 | -3.9% (inactive)
CC(=NC1CCCC1)c1c(C)[nH]n(-c2nc3ccccc3s2)c1=O | -31.1% (inactive)
COc1ccc(-c2c(C)oc3c(CN4CCN(C)CC4)c(O)ccc3c2=O)cc1 | -6.1% (inactive)
COc1ccc(-c2cc(C(F)(F)F)nc(SCC(=O)N3CC(C)OC(C)C3)n2)cc1OC (stereo not given) | -1.3% (inactive)
COC(=O)c1ccc(S(=O)(=O)N2C3CCC2CC(NC(=O)NC2CCCCC2)C3)cc1 (stereo not given) | -5.3% (inactive)
